Here are results for six molecules from PubChem BioAssay.

Active and inactive are the calls of the source.

The subject of test [1] is Plasmodium falciparum Sir2 (PF13_0152, Sir2A). As to the kind of experiment: Plasmodium falciparum Sir2A binding compounds – biochemical, small-molecule microarray, 635 nm fluorescence, primary screen (AID 1098).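 Also: score merges spot fluorescence intensity with its signal-to-noise ratio.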 The conditions noted are these: fluorescence 635 nm, higher = more signal.
Test [2] is described as follows: probe aDKK1 binding to arrayed compounds – biochemical, biotinylated probe, 635/667 nm fluorescence, primary screen (AID 1099).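 Also: score merges 667nm spot fluorescence with signal to noise across triplicate slides.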 The conditions noted are these: small-molecule microarray, higher = more signal.
Test [3] can be described thus: probe aCHRDL2 binding to arrayed compounds – biochemical, biotinylated probe, 635/667 nm fluorescence, primary screen (AID 1100). The conditions noted are these: small-molecule microarray, higher = more signal.
Test [4] in a line: change in splice reporter luminescence, either direction, cell-based, HEK293, spliceosome inhibition project, primary screen (AID 1101).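 Also: HEK293 cells carrying a splicing-competent luciferase reporter gene; test concentration not given here.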 The conditions noted are these: HEK293 splicing luciferase reporter, 24 h, higher = more signal, called active from +8 up or from −8 down. For orientation: In a reporter assay the amount or activity of a reporter protein is the signal.
For test [5], the target named is Fibroblast growth factor 10 (Homo sapiens) (UniProt O15520). Nature of the test: compounds binding fibroblast growth factor 10 – biochemical, small-molecule microarray, 635 nm fluorescence, primary screen (AID 1102). The conditions noted are these: FGF10 binding, fluorescence 635 nm, higher = more signal.
Test [6] has as its system glycogen synthase kinase-3 (GSK3A per assay name; protocol says GSK3B). As to the kind of experiment: compounds binding glycogen synthase kinase-3 – biochemical, small-molecule microarray, 635 nm fluorescence, GSK3A, primary screen (AID 1103). Also: the record names both GSK3A and GSK3B. The conditions noted are these: fluorescence 635 nm, higher = more signal.
In test [7] the target is Epidermal growth factor receptor (Homo sapiens) (UniProt P00533). Nature of the test: compounds binding epidermal growth factor receptor – biochemical, small-molecule microarray, 635 nm fluorescence, primary screen (AID 1104).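 Also: score merges 667 nm emission intensity with spot signal to noise over triplicate slides.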 The conditions noted are these: EGFR binding, higher = more signal.
Test [8] has as its target Follistatin-related protein 3 (Homo sapiens) (UniProt O95633). As to the kind of experiment: compounds binding follistatin-related protein 3 – biochemical, small-molecule microarray, 635 nm fluorescence, primary screen (AID 1105).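 Also: score merges emission near 667 nm and signal to noise per printed spot across three slides.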 The conditions noted are these: FSTL3 binding, higher = more signal.
Test [9] addresses Dickkopf-related protein 1 (Homo sapiens) (UniProt O94907). Nature of the test: small molecules binding DKK1 protein – biochemical, small-molecule microarray, 635 nm fluorescence scan, primary screen (AID 1106).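 Also: score merges emission near 667 nm with signal to noise over three replicate slides.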 The conditions noted are these: higher = more signal.
The subject of test [10] is Inhibin beta A chain (activin A). Nature of the test: small molecules binding activin A – biochemical, small-molecule microarray, 635 nm fluorescence scan, primary screen (AID 1107).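 Also: mouse activin A protein probed at 4.33 µg/mL on printed slides; score merges bound-protein fluorescence near 667 nm with spot signal-to-noise.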 The conditions noted are these: INHBA, higher = more signal.
Test [11] concerns Human papillomavirus type 1a protein E7 (residues 44-93). Nature of the test: small molecules binding HPV E7 44-93 – biochemical, small-molecule microarray, residues 44-93, 635 nm fluorescence, primary screen (AID 1108).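 Also: E7 fragment applied at 1 µg/mL in TBST for 1 h at 4 C; score combines spot fluorescence with its signal to noise ratio.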 The conditions noted are these: fluorescence 635 nm, higher = more signal.
Test [12] in a line: hepatitis C replication reporter changes, two-sided – Huh7 cells, luciferase reporter, HCV replication inhibitor project, primary screen (AID 1109).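 Also: huh7 hepatoma cells harbouring a luciferase neomycin HCV replicon reporter; luciferase luminescence as measure of HCV replicon replication; test concentration not given here.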 The conditions noted are these: Huh7 HCV replicon luciferase reporter, 48 h; higher = more signal.
The target in test [13] is Left-right determination factor 2 (Homo sapiens) (UniProt O00292). As to the kind of experiment: small molecules binding LEFTY2 protein – biochemical, small-molecule microarray, 635 nm fluorescence scan, primary screen (AID 1110). The conditions noted are these: higher = more signal.
For test [14], the target named is Calmodulin-1 (Homo sapiens) (UniProt P0DP23). Nature of the test: small molecules binding calmodulin-1 with EGTA – biochemical, small-molecule microarray, Cy5-labelled CALM1, profiling panel (AID 1111).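 Also: labelled calmodulin applied in Tris saline Tween buffer holding calcium plus EGTA and DTT.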 The conditions noted are these: Cy5-CALM1 binding fluorescence, higher = more signal.
Test [15] has the same target. Nature of the test: small molecules binding Ca-loaded calmodulin-1 – biochemical, small-molecule microarray, Cy5-labelled CALM1, plus calcium, artefact control for SMM control-protein annotation, profiling panel (AID 1112).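 Also: score merges spot fluorescence with signal to noise from triplicate slides.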 The conditions noted are these: Cy5-CALM1 binding fluorescence, higher = more signal.
A short description of test [16]: probe aWnt5a binding to arrayed compounds – biochemical, biotinylated probe, 635/667 nm fluorescence, primary screen (AID 1113).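 Also: score merges 667 nm fluorescence intensity with signal-to-noise per printed feature.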 The conditions noted are these: small-molecule microarray, higher = more signal.
A short description of test [17]: probe aShh binding to arrayed compounds – biochemical, biotinylated probe, 635/667 nm fluorescence, primary screen (AID 1114).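 Also: probe is biotin-labelled aShh protein from a stem cell growth factor screen; measures binding of labelled protein to compounds printed on the slide; score merges feature fluorescence at 667 nm with signal-to-noise.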 The conditions noted are these: small-molecule microarray, higher = more signal.
The nature of test [18]: probe aNog binding to arrayed compounds – biochemical, biotinylated probe, 635/667 nm fluorescence, primary screen (AID 1115).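 Also: probe is biotinylated aNog protein used at 0.15 µg/mL for 1 h at 4 C; z-score combines 667 nm fluorescence of each spot with its signal to noise.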 The conditions noted are these: small-molecule microarray, higher = more signal.
Test [19] concerns the target Torsin-1A-interacting protein 1 (Homo sapiens) (UniProt Q5JTV8). As to the kind of experiment: compound microarray binding of lysate hLAP1 – cell lysate, small-molecule microarray, COS7 lysate, 635/667 nm fluorescence, primary screen (AID 1116). The conditions noted are these: 635 nm fluorescence, higher = more signal.
For test [20], the target named is Alpha-bungarotoxin (Bungarus multicinctus) (UniProt P60615). As to the kind of experiment: compounds binding labelled alpha-BTX control protein – biochemical, small-molecule microarray, Alexa647 label, 635/667 nm fluorescence, artefact control for SMM control protein annotation, profiling panel (AID 1117). The conditions noted are these: alpha-BTX-A647 binding fluorescence, higher = more signal.
Chain of Alpha-bungarotoxin (Bungarus multicinctus) (P60615 whole entry, looked up): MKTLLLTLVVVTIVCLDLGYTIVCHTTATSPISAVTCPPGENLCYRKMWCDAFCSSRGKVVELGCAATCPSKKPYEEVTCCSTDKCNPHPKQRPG

Chain of Dickkopf-related protein 1 (Homo sapiens) (O94907 whole entry, looked up): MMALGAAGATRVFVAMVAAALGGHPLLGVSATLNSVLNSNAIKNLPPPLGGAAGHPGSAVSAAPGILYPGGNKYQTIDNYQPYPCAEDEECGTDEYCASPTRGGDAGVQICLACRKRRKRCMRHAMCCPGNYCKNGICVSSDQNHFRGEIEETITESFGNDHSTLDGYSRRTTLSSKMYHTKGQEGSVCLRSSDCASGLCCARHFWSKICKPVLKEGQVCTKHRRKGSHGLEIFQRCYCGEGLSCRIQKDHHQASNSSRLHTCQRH
Chain of Epidermal growth factor receptor (Homo sapiens) (P00533 whole entry, looked up): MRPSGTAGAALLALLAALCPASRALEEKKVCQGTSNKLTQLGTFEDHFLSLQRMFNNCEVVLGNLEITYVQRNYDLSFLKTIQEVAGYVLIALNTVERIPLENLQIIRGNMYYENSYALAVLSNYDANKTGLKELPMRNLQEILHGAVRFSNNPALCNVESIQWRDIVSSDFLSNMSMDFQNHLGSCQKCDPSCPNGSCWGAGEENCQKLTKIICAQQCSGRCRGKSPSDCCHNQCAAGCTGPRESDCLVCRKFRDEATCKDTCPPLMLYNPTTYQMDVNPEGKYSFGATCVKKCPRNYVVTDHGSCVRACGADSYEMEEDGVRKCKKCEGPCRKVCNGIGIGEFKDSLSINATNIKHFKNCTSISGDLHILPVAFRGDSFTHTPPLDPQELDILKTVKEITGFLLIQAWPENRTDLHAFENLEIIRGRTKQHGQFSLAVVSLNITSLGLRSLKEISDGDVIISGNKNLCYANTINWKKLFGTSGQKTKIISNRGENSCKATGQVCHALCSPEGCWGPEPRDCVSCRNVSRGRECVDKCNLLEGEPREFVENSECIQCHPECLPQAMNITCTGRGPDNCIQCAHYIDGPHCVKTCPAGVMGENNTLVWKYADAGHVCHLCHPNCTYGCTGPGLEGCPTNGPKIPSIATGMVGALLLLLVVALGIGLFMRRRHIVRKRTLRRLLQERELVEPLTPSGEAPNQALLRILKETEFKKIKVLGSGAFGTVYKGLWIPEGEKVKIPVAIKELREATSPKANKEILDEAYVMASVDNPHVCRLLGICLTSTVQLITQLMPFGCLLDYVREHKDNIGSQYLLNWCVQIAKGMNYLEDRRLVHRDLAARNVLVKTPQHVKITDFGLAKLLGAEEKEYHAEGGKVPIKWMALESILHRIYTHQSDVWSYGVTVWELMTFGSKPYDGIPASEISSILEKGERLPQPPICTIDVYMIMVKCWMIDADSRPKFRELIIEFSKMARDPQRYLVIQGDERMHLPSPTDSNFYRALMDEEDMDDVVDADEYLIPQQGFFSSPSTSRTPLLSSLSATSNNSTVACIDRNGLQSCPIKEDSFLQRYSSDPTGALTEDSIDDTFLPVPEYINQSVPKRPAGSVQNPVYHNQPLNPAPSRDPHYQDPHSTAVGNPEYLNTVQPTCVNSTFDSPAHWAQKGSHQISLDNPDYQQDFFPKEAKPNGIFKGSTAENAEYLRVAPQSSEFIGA
Chain of Follistatin-related protein 3 (Homo sapiens) (O95633 whole entry, looked up): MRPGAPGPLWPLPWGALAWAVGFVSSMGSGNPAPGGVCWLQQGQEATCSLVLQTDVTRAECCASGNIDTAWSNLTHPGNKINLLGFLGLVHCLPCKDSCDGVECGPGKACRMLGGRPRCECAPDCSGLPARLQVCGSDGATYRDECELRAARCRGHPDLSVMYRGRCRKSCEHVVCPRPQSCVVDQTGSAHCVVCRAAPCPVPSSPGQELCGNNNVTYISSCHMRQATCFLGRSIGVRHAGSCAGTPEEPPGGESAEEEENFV
Chain of Torsin-1A-interacting protein 1 (Homo sapiens) (Q5JTV8 whole entry, looked up): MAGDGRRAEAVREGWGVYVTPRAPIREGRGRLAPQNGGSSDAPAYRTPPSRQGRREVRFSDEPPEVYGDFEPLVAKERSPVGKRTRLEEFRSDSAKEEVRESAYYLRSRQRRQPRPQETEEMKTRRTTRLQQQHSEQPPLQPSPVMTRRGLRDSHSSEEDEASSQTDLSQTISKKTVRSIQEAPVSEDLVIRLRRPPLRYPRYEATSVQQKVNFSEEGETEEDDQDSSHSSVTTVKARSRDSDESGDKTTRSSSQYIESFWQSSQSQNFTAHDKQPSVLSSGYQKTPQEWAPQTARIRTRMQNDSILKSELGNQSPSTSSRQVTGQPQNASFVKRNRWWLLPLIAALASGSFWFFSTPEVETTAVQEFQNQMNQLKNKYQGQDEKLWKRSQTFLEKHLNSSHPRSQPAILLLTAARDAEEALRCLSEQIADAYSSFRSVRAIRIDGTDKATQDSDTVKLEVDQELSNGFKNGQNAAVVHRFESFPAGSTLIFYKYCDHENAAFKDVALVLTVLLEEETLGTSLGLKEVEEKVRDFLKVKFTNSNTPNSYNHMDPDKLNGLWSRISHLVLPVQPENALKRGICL
Chain of Fibroblast growth factor 10 (Homo sapiens) (O15520 whole entry, looked up): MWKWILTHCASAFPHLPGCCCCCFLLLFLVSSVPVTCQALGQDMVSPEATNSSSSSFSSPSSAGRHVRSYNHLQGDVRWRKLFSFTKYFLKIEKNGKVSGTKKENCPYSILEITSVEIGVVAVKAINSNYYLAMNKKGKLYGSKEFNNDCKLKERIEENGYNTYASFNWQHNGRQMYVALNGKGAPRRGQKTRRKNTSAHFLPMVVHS
Chain of Left-right determination factor 2 (Homo sapiens) (O00292 whole entry, looked up): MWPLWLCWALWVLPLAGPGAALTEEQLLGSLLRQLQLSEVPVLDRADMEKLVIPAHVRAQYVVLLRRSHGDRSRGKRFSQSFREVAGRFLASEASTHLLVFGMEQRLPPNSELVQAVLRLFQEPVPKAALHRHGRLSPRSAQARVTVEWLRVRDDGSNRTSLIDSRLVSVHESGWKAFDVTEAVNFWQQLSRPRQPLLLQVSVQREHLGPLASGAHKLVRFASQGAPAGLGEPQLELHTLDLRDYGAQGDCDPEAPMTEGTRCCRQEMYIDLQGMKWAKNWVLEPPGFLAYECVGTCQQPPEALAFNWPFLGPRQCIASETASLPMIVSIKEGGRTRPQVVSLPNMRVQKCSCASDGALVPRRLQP

As to `CO[C@H]1O[C@H](CO)[C@@H](OC(=O)c2ccc(Br)cc2)[C@@H]2OC(=O)[C@@H](Cc3ccc4ccccc4c3)C/C=C/C[C@H](Cc3ccc4ccccc4c3)C(=O)O[C@@H]12`, the composite z-score was 0.995 in test [1]; 0.463 in test [2]; 0.769 in test [3]; 0.429 in [5]; 0.548 in test [6]; -0.567 in [7]. In addition, the composite z-score in test [8] was 0.323; in test [9], -0.54; in [10], 0.588; in test [11], 0.872; in test [13] it was -0.255; in [14] it was 1.29. Also, the composite z-score is -0.145 in test [15]; -0.0894 in test [16]; -0.16 in test [17]; -0.241 in [18]; 1.22 in test [19]; 0.528 in test [20]. Moreover, the z-score in test [4] is -0.83 (inactive); in test [12] it was -1.13.
With `Cc1c(NC(=O)/C(C#N)=C/C=C/c2ccccc2[N+](=O)[O-])c(=O)n(-c2ccccc2)n1C`, the composite z-score was 1.03 in [1]; -0.0194 in test [2]; 0.147 in [3]; 0.386 in [5]; 0.417 in test [6]; 0.187 in [7]. For the same molecule, the composite z-score stood at 0.71 in test [8]; 0.446 in test [9]; 0.0089 in test [10]; 0.475 in [11]; 0.34 in test [13]; 0.517 in [14]. Besides, the composite z-score in [15] was 0.188; in [16], -0.092; in test [17], -0.292; in test [18] it was -0.527; in test [19], 0.37; in test [20], 0.556. Further, the figures for the z-score in test [4] and in test [12] were 4.71 (inactive) and -2.79, respectively.
In the case of `COc1ccc([Si](C)(C)[C@H]2[C@H](CCn3cc([C@H](O)c4ccccc4)nn3)O[C@@]3(C(=O)N(Cc4ccc(N5CCOC5=O)cc4)c4ccccc43)[C@@H]2C)cc1`, the composite z-score in [1] was -0.215; in test [2], 0.555; in [3] it was 0.282; in test [5], -1.23; in test [6], -2.18; in [7], -0.228. Also, the composite z-score was -1.54 in test [8]; -0.958 in test [9]; -0.794 in [10]; -0.873 in [11]; -0.849 in test [13]; 0.287 in [14]. The composite z-score in [15] was 0.481; in test [16], -0.176; in test [17], -0.138; in test [18], -0.1; in [19], -0.833; in [20], -0.374. Besides, the results for the z-score in test [4] and in test [12] were -0.372 (inactive) and -2.21, respectively.
Regarding `C=CCNC(=O)[C@H]1[C@@H]2C(=O)O[C@@H](c3ccccc3)[C@@H](c3ccccc3)N2[C@@H](c2ccccc2OCCO)[C@]12C(=O)N(C(=O)OCCOC)c1ccc(C#CC3=CCCCC3)cc12`, the composite z-score in test [1] came out at 1.39; in test [2], 0.683; in test [3], 0.521; in test [5], 0.996; in test [6], 1.22; in test [7] it was 0.69. The composite z-score came out at 1.32 in test [8]; 1.11 in test [9]; 1.41 in test [10]; 1.43 in [11]; 0.68 in [13]; 1.63 in test [14]. Moreover, the composite z-score turned out to be 0.49 in test [15]; 0.125 in test [16]; 0.0915 in [17]; 1.12 in test [18]; 0.794 in [19]; 1.4 in [20]. For the same molecule, the z-score in test [4] is -1.85 (inactive); in test [12], -3.34.
As for `O=C1NC(=O)C2C1C=CC(C(O)c1cc(C(F)(F)F)cc(C(F)(F)F)c1)N2Nc1ccc(Cl)cc1Cl` (stereo not given), the composite z-score in test [1] was 0.314; in [2], 0.853; in [3], 0.824; in [5] it was 0.336; in [6], -0.514; in test [7], -0.66. For the same molecule, the composite z-score was -0.0146 in test [8]; -0.953 in [9]; 0.701 in test [10]; -0.158 in test [11]; -0.256 in test [13]; 1.91 in [14]. Also, the composite z-score in test [15] is 1.29; in test [16], -0.0405; in [17], 0.431; in test [18], 0.676; in test [19], 1.86; in test [20], 0.526. Also, the z-score was 0.916 (inactive) in test [4] and -0.99 in test [12].
In the case of `C=CCC(OC(C)=O)[C@@H]1[C@@H](N(Cc2ccc(-c3ccccc3)cc2)C(=O)c2cccc3ccccc23)c2cc(OCCCO)ccc2N1C(=O)Cc1ccc2ccccc2c1` (stereo not given in full), the composite z-score in [1] is -0.417; in test [2], 0.122; in test [3] it was 0.425; in test [5], 0.0665; in [6] it was -0.202; in test [7], -0.062. Further, the composite z-score in [8] is -0.0827; in [9] it was -0.169; in test [10] it was 0.796; in [11] it was -0.106; in test [13], -0.304; in [14], -0.29. Further, the composite z-score in test [15] was 0.842; in [16] it was -0.108; in [17], -0.243; in test [18], -0.225; in test [19], 0.0247; in test [20], 0.528. Also, the z-score was -0.862 (inactive) in test [4] and -0.374 in test [12].
